“And” between values parts separate entries of the source, which are not always exact repeats. Equal entries are not always repeated. Results filed as inconclusive are left out. Entries that show only a call come without a potency. The source made the active and inactive calls. The call rests on the fitted dose curve; in most records, active means well fitted cell-killing curve with a large enough effect; inconclusive means small, poorly fitted or top-dose-only effect, or effect the other way; inactive means no such curve, though single readings can be large or run the other way.
Potency means the concentration at half of the fitted maximal effect.

This assay can be described thus: Quantitative High-Throughput drug screen in 47 multiple myeloma cell lines against the NCATS MIPE library collection: Delta47_JCRB cell viability assay (AID 1918925; further: nearly all actives have a fitted effect of over 45% in size). To be noted: Delta47 myeloma viability, CellTiter-Glo ATP, 48 h; series mostly up to 45.8 µM. An excerpt: PI: Beverly A. Mock Ph.D.
Laboratory of Cancer Biology and Genetics,
Center for Cancer Research, National Cancer Institute,
National Institute of Health, Bethesda, Maryland
Drug resistance and disease progression are common in multiple myeloma (MM) patients, underscoring the need for new therapeutic combinations. […] We hypothesized that effective combinations would reduce MYC expression and enhance p16 activity. […] These preclinical data identify potentially useful drug combinations for evaluation in drug-resistant MM and reveal potential mechanisms of combined drug sensitivity.
Described herein is the primary MIPE qHTS used to cherrypick compounds. Validated compounds were then further tested for potential synergistic activiy.
[1] Peat TJ, Gaikwad SM, Dubois W, Gyabaah-Kessie N, Zhang S, Gorjifard S, Phyo Z, Andres M, Hughitt VK, Simpson RM, Miller MA, Girvin AT, Taylor A, Williams D, D'Antonio N, Zhang Y, Rajagopalan A, Flietner E, Wilson K, Zhang X, Shinn P, Klumpp-Thomas C, McKnight C, Itkin Z, Chen L, Kazandijian D, Zhang J, Michalowski AM, Simmons JK, Keats J, Thomas CJ, Mock BA. Drug combinations identified by high-throughput screening promote cell cycle transition and upregulate Smad pathways in myeloma. Cancer Lett. 2023 Aug 1;568:216284. doi: 10.1016/j.canlet.2023.216284. Epub 2023 Jun 24. PMID: 37356470; PMCID: PMC10408729.
SEQUENCE No. (e.g., 1, 2, 3, etc.); […] (e.g., Cells, Incubation, Reagent, etc.); VALUE and DESCRIPTION.
1; Cells; 5 uL; white, solid bottom 1536-well Greiner assay plate.
2; Compounds; 23 nL; Kalypsis pin tool (Wako USA) equipped with a 1536-well pin head to transfer to the assay plates.
3; Incubation; 48 hours; 37C incubation.
4; Reagent;5uL; CellTiter Glo (Promega).
5; Detector; 425V; Luminescence; Viewlux PerkinElmer.
NOTES (numbers refer to Sequence numbers above)
1. The cell-based screening methods employed in this study were like those previously published. Briefly, the corresponding myeloma cell lines were screened in 1,536-well plates with 500 cells, 5-uL per well for inhibition of cell viability (assessed by measuring ATP levels with CellTiterGlo).
2. NCATS MIPE 4.0 library of approved and investigational drugs were added using the Kalypsis pin tool. Wells treated with DMSO only for 100% viability and media only wells for 0% viability were used as controls.
3. The assay plates were covered and incubated for 48 hours in a 37C, 5% CO2 incubator with controlled humidity.
4. After 48 hours, CellTilter-GloTM luminescent substrate mix (Promega) reagent was added to the assay plate and plates we incubated for 5 min at room temperature.
5. Signal was measured as median relative luminescence units on a ViewLux (PerkinElmer) multiplate reader.
[1] Heske CM, Davis MI, Baumgart JT, Wilson K, Gormally MV, Chen L, Zhang X, Ceribelli M, Duveau DY, Guha R, Ferrer M, Arnaldez FI, Ji J, Tran HL, Zhang Y, Mendoza A, Helman LJ, Thomas CJ. Matrix Screen Identifies Synergistic Combination of PARP Inhibitors and Nicotinamide Phosphoribosyltransferase (NAMPT) Inhibitors in Ewing Sarcoma. Clin Cancer Res. 2017 Dec 1;23(23):7301-7311. doi: 10.1158/1078-0432.CCR-17-1121. Epub 2017 Sep 12. PMID: 28899971; PMCID: PMC6636827.
On the technique in general: ATP-based viability assays read luminescence as a measure of living cells.
With `CC(C=CC1=C(C)CCCC1(C)C)=CC=CC(C)=CC(=O)O`, the Potency was 11.8 µM (active) and 4.18 µM (active). With `OC(CN1CCC(Cc2ccc(F)cc2)CC1)c1ccc(Cl)cc1` (stereo not given) the entry was “inactive”; with `Cc1cc2c(F)c(Oc3ncnn4cc(OC[C@@H](C)O)c(C)c34)ccc2[nH]1`, 16.6 µM (active); with `COc1ccccc1[C@H](c1cccc2ccccc12)[C@@](C)(C#N)C(=O)N1CCC(c2cccc(C(F)(F)F)c2)CC1`, 8.33 µM (active).

`CCOc1ccc(Cc2cc([C@@H]3O[C@H](CO)[C@@H](O)[C@H](O)[C@@H]3O)ccc2Cl)cc1`: the Potency result is “inactive”.

On to `CS(=O)(=O)Oc1ccc2c(NC(N)=O)c(C(=O)c3ccc(Cl)cc3Cl)oc2c1`, for which the Potency was 14.8 µM (active).

In the case of `Cc1n[nH]c(C)c1Cc1sc2c(c1C(=O)N1C[C@H](O)CO1)c(=O)n(C)c(=O)n2CC(C)C`, the Potency result is “inactive”. `Nc1nc2[nH]cc(CCc3ccc(C(=O)N[C@@H](CCC(=O)O)C(=O)O)cc3)c2c(=O)[nH]1`: the Potency entry was “inactive”. With `OCCn1cc(-c2cnc3nnn(Cc4ccc5ncccc5c4)c3n2)cn1`, the Potency result was “inactive”. Turning to `Cc1cc2c(C(C)C)c(O)c(O)c(C=O)c2c(O)c1-c1c(C)cc2c(C(C)C)c(O)c(O)c(C=O)c2c1O`, the Potency was 8.33 µM (active). As for `Cc1cc([C@@H](C)Nc2ccccc2C(=O)O)c2nc(N3CCOCC3)cc(=O)n2c1`, the Potency is 2.7 µM (active).

On to `OCCC#Cc1nc(-c2ccc(F)cc2)c(-c2ccncc2)n1CCCc1ccccc1`, for which the Potency is 13.2 µM (active). For the compound `O=C(C=Cc1ccc(/C=C/C(=O)Nc2ccc(C3=NCCN3)cc2)cc1)Nc1ccc(C2=NCCN2)cc1`, the Potency result was “inactive”. Turning to `Cc1cccc(-c2[nH]c(C(C)(C)C)nc2-c2ccc3nccnc3c2)n1`, the Potency was 3.32 µM (active). Regarding `COc1cc2c(cc1OC)CN(CCc1ccc(NC(=O)c3cccc4c(=O)c5cccc(OC)c5[nH]c34)cc1)CC2`, the Potency result was “inactive”. For `CN(C)C(=O)c1ccc(S(=O)(=O)c2ccc(NC(=O)[C@@](C)(O)C(F)(F)F)c(Cl)c2)cc1`, the Potency is 10.5 µM (active). Regarding `CC(c1cc2ccccc2s1)N(O)C(N)=O` (stereo not given), the Potency entry is “inactive”. `CCC(C)N(C)C(=O)c1cc2ccccc2c(-c2ccccc2Cl)n1` (stereo not given): the Potency entry is “inactive”.

As for `CC(C)C[C@H](NC(=O)[C@@H](O)[C@H](N)Cc1ccccc1)C(=O)O`, the Potency is 20.9 µM (active). With `O=NN(CCCl)C(=O)NCCCl` the entry was “inactive”. Take `Cc1ccc(-n2nc(C(C)(C)C)cc2NC(=O)Nc2ccc(OCCN3CCOCC3)c3ccccc23)cc1`: the Potency is 2.64 µM (active). Regarding `Cc1csc(NC(=O)c2sc3nc4c(c(C(F)(F)F)c3c2N)CCC4)n1`, the Potency result was “inactive”. For the compound `CCn1c(-c2nonc2N)nc2c(C#CC(C)(C)O)ncc(OC[C@H]3CCCNC3)c21`, the Potency is 0.0469 µM (active).

For `O=c1n(CCCN2CCN(c3cccc(Cl)c3)CC2)nc2ccccn12`, the Potency result was “inactive”. On to `CC1(C)CNc2cc(NC(=O)c3cccnc3NCc3ccncc3)ccc21`, for which the Potency result is “inactive”. Consider `CCC(=O)N[C@H]1CC[C@H](C(=O)N(C)c2ccc(-c3nc4ccccc4o3)cc2)C1`, for which the Potency was 8.33 µM (active). On to `COc1c(Cl)cc2c([nH]c3cnccc32)c1NC(=O)c1cccnc1C`, for which the Potency is 2.96 µM (active).

For `COc1ccc(C2=N[C@H](c3ccc(Cl)cc3)[C@H](c3ccc(Cl)cc3)N2C(=O)N2CCNC(=O)C2)c(OC(C)C)c1`, the Potency is 2.35 µM (active). For `O=c1[nH]cnc2[nH]ncc12`, the Potency result was “inactive”. On to `NC(=O)c1ccc(I)c([N+](=O)[O-])c1`, for which the Potency is 18.7 µM (active). With `CCC(C)n1ncn(-c2ccc(N3CCN(c4ccc(OC[C@H]5CO[C@](Cn6cncn6)(c6ccc(Cl)cc6Cl)O5)cc4)CC3)cc2)c1=O` (stereo not given in full), the Potency result is “inactive”.

`Cc1ccc(N(CC2=NCCN2)c2cccc(O)c2)cc1`: the Potency entry was “inactive”.

For `CCCS(=O)(=O)Nc1ccc(F)c(C(=O)c2c[nH]c3ncc(-c4ccc(Cl)cc4)cc23)c1F`, the Potency was 8.33 µM (active). Turning to `CCc1cncnc1N1CCN(Cc2nc3ccc(C(F)(F)F)cc3[nH]2)CC1`, the Potency is 13.2 µM (active). As for `Clc1cccc(Cl)c1NC1=NCCN1`, the entry is “inactive”; as for `Oc1cccc(-c2nc(N3CCOCC3)c3oc4ncccc4c3n2)c1`, 0.0171 µM (active). As for `CCN(c1ccccc1)c1cc(NC)[n+](C)c(C)n1`, the entry is “inactive”; as for `NC(=O)c1cnccn1`, “inactive”; as for `CC(C)OC(=O)C1=CN(C(=O)c2ccc(F)c(F)c2)CC(C)(C)c2c1[nH]c1ccccc21`, “inactive”. Take `NC[C@H](O)c1ccc(O)c(O)c1`: the Potency entry was “inactive”.

The record behind these values is PubChem BioAssay (NCATS).
